Assay results published in article PMC5540273 (PLoS ONE, 2017).

What was measured:
Details in all cases: concentration: 1 μM, replicates: in singlicate; n = 1
TTK = tested on: TTK
TXK = tested on: TXK
[1] = tested on: TYK2(JH1domain-catalytic)
[2] = tested on: TYK2(JH2domain-pseudokinase)
TYRO3 = tested on: TYRO3
ULK1 = tested on: ULK1
ULK2 = tested on: ULK2
ULK3 = tested on: ULK3
VEGFR2 = tested on: T1, VEGFR2
T1 construct: gene KDR

VPS34 = tested on: T2, VPS34
T2 construct: gene PIK3C3

VRK2 = tested on: VRK2
WEE1 = tested on: WEE1
WEE2 = tested on: WEE2
WNK1 = tested on: WNK1
WNK2 = tested on: WNK2
WNK3 = tested on: WNK3
WNK4 = tested on: WNK4
YANK1 = tested on: T3, YANK1
T3 construct: gene STK32A

YANK2 = tested on: T4, YANK2
T4 construct: gene STK32B

YANK3 = tested on: T5, YANK3
T5 construct: gene STK32C
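Further: KINOMEscan kinase panel screen.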

Compound | %Inh (TTK) | %Inh (TXK) | %Inh [1] | %Inh [2] | %Inh (TYRO3) | %Inh (ULK1) | %Inh (ULK2) | %Inh (ULK3) | %Inh (VEGFR2) | %Inh (VPS34) | %Inh (VRK2) | %Inh (WEE1) | %Inh (WEE2) | %Inh (WNK1) | %Inh (WNK2) | %Inh (WNK3) | %Inh (WNK4) | %Inh (YANK1) | %Inh (YANK2) | %Inh (YANK3)
Cc1cccc(-c2nc(C)cc(Nc3ccncc3)n2)n1 [GSK257997] | 0% | 0% | 0% | 15% | 21% | 0% | 0% | 6% | 0% | 11% | 0% | 9% | 2% | 6% | 6% | 6% | 0% | 10% | 0% | 5%
CC(=O)Nc1nc2cnc(Nc3cc(NC(=O)c4cccc(CCC#N)c4)ccc3C)nc2s1 | 16% | 0% | 21% | 27% | 1% | 0% | 20% | 0% | 29% | 12% | 0% | 0% | 0% | 0% | 22% | 0% | 11% | 15% | 9% | 34%
O=C(Nc1n[nH]c2nc(-c3nccs3)c(Br)cc12)C1CC1 [SB-742251] | 0% | 0% | 36% | 77% | 0% | 21% | 7% | 0% | 0% | 0% | 0% | 16% | 7% | 23% | 2% | 35% | 51% | 6% | 0% | 7%
Fc1cc(Cl)ccc1Nc1ccnc2cc(-c3ccc(CN4CCCCC4)o3)ccc12 [GW560116] | 0% | 23% | 27% | 18% | 0% | 0% | 0% | 0% | 6% | 22% | 38% | 0% | 4% | 0% | 0% | 34% | 49% | 0% | 0% | 0%
Cl.Oc1ccc(-c2nc(-c3ccccc3)[nH]c2-c2ccncc2)cc1 [SB-428218] | 0% | 8% | 100% | 67% | 0% | 8% | 0% | 6% | 0% | 0% | 64% | 64% | 8% | 0% | 0% | 0% | 60% | 8% | 0% | 21%
COc1cc2ncn(-c3cc(OCC4CCCO4)c(C(N)=O)s3)c2cc1OC (stereo not drawn) [GSK204607] | 0% | 9% | 15% | 31% | 0% | 0% | 0% | 0% | 8% | 0% | 19% | 9% | 3% | 0% | 8% | 12% | 35% | 9% | 0% | 0%
O=C(O)COc1ncnc2cc(-c3ccc4[nH]ncc4c3)sc12 | 0% | 14% | 29% | 55% | 0% | 43% | 26% | 33% | 36% | 27% | 8% | 0% | 6% | 7% | 32% | 1% | 23% | 12% | 4% | 14%
Cc1c(Cn2ccn3c(=O)cc(N4CCOCC4)nc23)cccc1C(F)(F)F [GSK2289044] | 1% | 0% | 0% | 0% | 0% | 7% | 0% | 0% | 1% | 95.1% | 0% | 0% | 0% | 0% | 0% | 14% | 0% | 9% | 1% | 31%
COc1ccc(C2=C(Nc3cccc(C(=O)O)c3)C(=O)NC2=O)cc1 [SB-390765] | 10% | 21% | 0% | 0% | 22% | 16% | 8% | 28% | 21% | 33% | 0% | 0% | 16% | 49% | 15% | 23% | 24% | 0% | 0% | 0%
O=C(Nc1ccc2c(c1)OCO2)NC1CCN(c2ccnc(Nc3ccc(F)cc3)n2)C1 (stereo not drawn) [GSK1379724] | 26% | 43% | 9% | 33% | 0% | 9% | 0% | 16% | 0% | 0% | 0% | 11% | 4% | 8% | 3% | 31% | 11% | 9% | 0% | 5%
Cc1cc(N2Cc3ccccc3C2)nc(Nc2ccc(S(=O)(=O)N3CCOCC3)cc2)n1.Cl [GSK1669917] | 0% | 0% | 7% | 0% | 0% | 0% | 0% | 0% | 0% | 0% | 0% | 3% | 0% | 0% | 7% | 2% | 10% | 7% | 0% | 0%
Cc1ccc(C(=O)Nc2ccc(Nc3ccnc4cc(-c5ccccn5)ccc34)cc2O)cc1.Cl [GW440146] | 0% | 5% | 28% | 19% | 0% | 0% | 0% | 3% | 13% | 0% | 0% | 39% | 0% | 10% | 8% | 36% | 39% | 0% | 14% | 30%
Fc1cc(Cl)ccc1Nc1ccnc2cc(I)ccc12 [GW551191] | 0% | 28% | 13% | 16% | 18% | 3% | 0% | 0% | 6% | 2% | 0% | 8% | 0% | 3% | 11% | 29% | 16% | 16% | 11% | 20%
COc1cccc(NC(=O)NC2CCN(c3ccnc(Nc4ccc(F)cc4)n3)C2)c1 (stereo not drawn) [GSK1379721] | 9% | 41% | 26% | 52% | 0% | 13% | 0% | 9% | 10% | 7% | 0% | 6% | 0% | 5% | 8% | 33% | 2% | 0% | 0% | 0%
Cc1c(O)cccc1Nc1ccnc2ccc(C(F)(F)F)cc12.Cl [GW466413] | 0% | 25% | 9% | 14% | 3% | 2% | 0% | 0% | 0% | 0% | 26% | 0% | 0% | 23% | 17% | 21% | 1% | 0% | 10% | 15%
C[C@@H]1CCCCN1c1cc(-c2ccc3c(N)n[nH]c3c2)nc(N)n1 [GSK2258759] | 0% | 0% | 0% | 3% | 0% | 0% | 0% | 0% | 0% | 0% | 0% | 0% | 13% | 0% | 6% | 16% | 39% | 3% | 0% | 0%
CC1=C(C(=O)Nc2cc3cn[nH]c3cc2F)C(c2ccc(C(F)(F)F)cc2)CC(=O)N1 (stereo not drawn) [GSK429286] | 25% | 21% | 14% | 3% | 12% | 0% | 0% | 34% | 0% | 0% | 0% | 12% | 20% | 20% | 61% | 3% | 0% | 8% | 0% | 24%
O=S(=O)(c1ccc(-c2ccnc3[nH]ccc23)cc1)N1CCCC1 [GSK846226] | 20% | 9% | 62% | 20% | 0% | 19% | 0% | 27% | 15% | 46% | 0% | 8% | 2% | 5% | 7% | 3% | 0% | 11% | 0% | 0%
Cc1cccc(-c2nc(-c3ccc(S(C)(=O)=O)cc3)sc2-c2ccnc(NCCc3ccccc3)c2)c1 | 10% | 6% | 0% | 18% | 0% | 0% | 8% | 0% | 0% | 82% | 0% | 0% | 9% | 0% | 0% | 0% | 0% | 0% | 13% | 14%
Cc1ccc(-c2cc(-c3c[nH]nc3-c3ccccn3)ccn2)cc1 [GW684088] | 0% | 0% | 18% | 22% | 0% | 0% | 0% | 3% | 22% | 0% | 45% | 1% | 0% | 6% | 19% | 53% | 89% | 0% | 0% | 0%
Cc1cccc(-c2cc(Nc3ccncc3)c3ccccc3n2)n1 [GSK223675] | 0% | 87% | 0% | 22% | 0% | 13% | 0% | 6% | 15% | 0% | 0% | 20% | 0% | 4% | 0% | 1% | 0% | 2% | 0% | 0%
